Screening data: PubChem, National Center for Advancing Translational Sciences (NCATS)
HEK293 cAMP cs: qHTS Assay for Agonists of the Thyroid Stimulating Hormone Receptor: Activators of Intracellular cAMP Concentrations in Parental HEK 293; parental HEK293 CNG cAMP sensor, membrane potential fluorescence; Potency, µM (series often up to 57.1 µM), for the others: at the highest dose activation, usual class: activators; hit rate 2.5% among 73,000; note: % of control where 0% means no effect; nearly all actives have a fitted effect of over 55% in size
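Parental HEK 293 cells stably expressing a cAMP-gated CNG channel were loaded with membrane potential dye containing 100 uM RO 20-1724 for 60 min. Compound added for 30 min; depolarization read as fluorescence intensity at 590 nm.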
TSHR ag: qHTS Assay for Agonists of the Thyroid Stimulating Hormone Receptor. Thyrotropin receptor (Homo sapiens), P16473. Potency, µM (series often up to 57.1 µM), for the others: top-dose activation, actives largely listed as activators. hit rate 0.48% among 73,000. HEK293-CNG-TSHR cells (CNG channel as cAMP sensor), membrane potential dye, cAMP; active = well fitted activation curve with a large enough effect in the main read-out, with a control signal flat, not every such curve was filed as active; inconclusive = small, poorly fitted or top-dose-only effect, or a change in a side signal; inactive = no such curve, though single readings can be large or run the other way; % of control where 0% means no effect;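 note: the control signal comes from parental cells without the receptor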
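HEK 293 cells stably expressing TSHR and a cAMP-gated CNG channel; parental CNG-only cells as counterscreen. Cells preloaded 60 min with membrane potential dye plus 100 uM RO 20-1724, then compound 30 min; fluorescence read at 590 nm.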
Bst PK mod: Pyruvate Kinase | hit rate 1.2% among 51,000 | Potency, µM | purified pyruvate kinase, luminescence ATP production; ribose 5-phosphate activator present at AC10; in the data active = potency below about 11 µM; inconclusive = mostly about 12 µM to 25 µM;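 the screen sought inhibitors and activators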;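 note: scaled between full activation by ribose 5 phosphate and full inhibition by luteolin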
GBA activity: Glucocerebrosidase. AID 360, 2006. hit rate 1.1% among 48,000. Lysosomal acid glucosylceramidase (Homo sapiens), P04062. purified enzyme, resorufin glucoside fluorescence (screen aimed at inhibitors), 20 min. Potency, µM; in the data active = potency below about 15 µM; inconclusive = mostly about 16 µM to 33 µM;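 note: the screen sought inhibitors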
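Normal human glucocerebrosidase (0.2 nM final) was assayed with resorufin β-D-glucopyranoside (30 uM final) in 50mM citric acid/KH2PO4, 10mM sodium taurocholate, 0.01% tween-20, pH 5.9. Compounds were titrated; fluorescence (Ex 548, Em 600) read after 20 min at RT.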
ERK AVP inh: qHTS Assay for Inhibitors of the ERK Signaling Pathway using a Homogeneous Screening Assay; HEK293-V1b, vasopressin-stimulated pERK AlphaScreen; hit rate 0.99% among 72,000; Potency, µM (series often up to 57.5 µM), inactives show top-dose activity, negative = inhibition, hits mostly inhibitors; AID 995, 2007; note: % is set by controls: 0 for no effect and ±100 for the full control effect; nearly all actives have a fitted effect of over 55% in size
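Overnight-seeded V1b-HEK293 cells in 1% FBS got compound, then vasopressin (25 nM final, 5 min, 37C), then lysis buffer. AlphaScreen detection of phospho-ERK; activity normalized to basal and full-stimulation controls.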
Luciferase inh: qHTS Assay for Inhibitors of Firefly Luciferase. purified firefly luciferase, luminescence, 8 min. AID 411, 2009. Potency, µM (series often up to 57.1 µM), for the others: top-dose activity change, negative = inhibition, hits mostly inhibitors. hit rate 2.2% among 72,000; note: % is set by controls: 0 for no effect and ±100 for the full control effect; nearly all actives have a fitted effect of over 40% in size
Target sequence (P08659 whole entry, looked up): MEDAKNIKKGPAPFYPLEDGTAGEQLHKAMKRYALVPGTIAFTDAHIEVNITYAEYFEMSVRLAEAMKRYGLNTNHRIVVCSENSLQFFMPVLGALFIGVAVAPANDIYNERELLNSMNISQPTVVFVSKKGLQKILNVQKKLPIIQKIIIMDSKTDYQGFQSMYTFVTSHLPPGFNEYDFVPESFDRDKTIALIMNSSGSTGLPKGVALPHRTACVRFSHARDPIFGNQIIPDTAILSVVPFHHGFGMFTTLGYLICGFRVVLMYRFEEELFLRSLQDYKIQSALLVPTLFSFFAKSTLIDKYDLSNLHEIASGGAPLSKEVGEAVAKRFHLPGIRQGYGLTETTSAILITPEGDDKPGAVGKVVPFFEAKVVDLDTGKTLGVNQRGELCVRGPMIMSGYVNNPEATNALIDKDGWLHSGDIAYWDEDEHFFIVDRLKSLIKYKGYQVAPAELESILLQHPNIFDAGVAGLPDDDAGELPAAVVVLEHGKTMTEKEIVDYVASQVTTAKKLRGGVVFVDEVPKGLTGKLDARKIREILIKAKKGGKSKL
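Inhibition of light generation by firefly luciferase from ATP and luciferin was profiled with concentration-response curves per sample, ATP held at 10 uM within the enzyme's linear range. Plates were read by luminescence after an 8-minute ambient incubation.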
* marks the source's active call; other numbers are inactive results; i = inactive; ? = inconclusive; / = no result given; [ ] = another dose, or the depositor's remark. A selection: hits, their analogues and other compounds. The true share with any hit is near 6.1%. Unless noted, calls come from the whole dose curve; as a rule, active = well fitted curve in the direction sought with a large enough effect; inconclusive = small, poorly fitted or top-dose-only effect, or another doubt; inactive = no such curve, though single readings can be large; an effect the other way counts as inactive or inconclusive. Potency is the fitted concentration of half-maximal effect.

SMILES	HEK293 cAMP cs	TSHR ag	Bst PK mod	GBA activity	ERK AVP inh	Luciferase inh
O=S(=O)(c1ccc2c(c1)OCCO2)N(Cc1ccc(F)cc1)Cc1nnc(-c2cccs2)o1	2µM*	?	>57	>77	25%	-1%
O=C(NC1=NCCS1)NC12CC3CC(CC(C3)C1)C2	-16%	-20%	>57	14*	1%	-8%
CCC1Oc2ccc(C)cc2N(CC(=O)N(Cc2ccc3c(c2)OCO3)CC2CCCO2)C1=O (stereo not given)	5µM*	?	>57	>77	-12%	0%
COC(=O)N1CCC[C@@]2(CCN(C(=O)Nc3cccc(F)c3)C2)C1	7.9µM*	?	/	/	15%	1%[11.4 µM]
Cc1ccc(-c2cc(-c3cccc(F)c3)n[nH]2)c(O)c1	-6%	-11%	11*	>77	-13%	13µM*
COC(=O)c1sc(NC(=O)c2cc3c(s2)CCCC3)nc1C	6%	6%	>57	>77	8%	2%
N#Cc1nc(COc2ccc(Cl)cc2)oc1NCc1ccc2c(c1)OCO2	10µM*	?	>57	>77	5%	-3%
O=[N+]([O-])c1ccccc1S(=O)(=O)NCC1CCC(CNCC2CCc3ccccc3C2)CC1 (stereo not given)	-92%	?	/	/	0%	/
CN(Cc1ccccc1)c1oc(COc2ccccc2F)nc1C#N	25µM*	?	/	/	?	-1%
Fc1ccccc1-c1nc(-c2ccccc2)no1	6%	4%	5.8*	?	34%	6.3µM*
COc1cccc(-c2nnc(SCc3ccc(C#N)cc3)n2Cc2ccco2)c1	6.3µM*	?	>57	>77	-15%	0%
CCCCNC(=O)CN1C(=O)C(CC)Oc2ccc(Cl)cc21 (stereo not given)	10µM*	?	>57	>77	-3%	1%
Cn1nnc(NC(=O)c2ccc(C(C)(C)C)cc2)n1	10%	-3%	?	/	-10%	10µM*
CCOC(=O)c1cnc(SCc2nc(N)nc(Nc3ccccc3)n2)nc1N	-8%	-8%	>57	>77	-19%	-14%
c1ccc(C(c2ccccc2)N2CCC3(CCNCC3)CC2)cc1	0%	2%	/	/	-20%	1%[11.4 µM]
CC(=O)OCC1OC(c2ccccc2)C(OC(C)=O)C(OC(C)=O)C1OC(C)=O (stereo not given)	?	?	/	/	-31%	0%
CCN1C(=O)[C@H]2[C@H]3[C@H](O)[C@H](O)C/C(=N/O[C@@H](C)c4cn([C@H]5COC[C@H]5O)nn4)[C@@H]3CC[C@@H]2C1=O	-6%[11.4 µM]	7%[11.4 µM]	/	/	-10%[11.5 µM]	1%[11.4 µM]
C(=N/Nc1nnc2c(n1)[nH]c1ccccc12)/c1cccnc1	0%[11.4 µM]	?	/	/	-18%[11.5 µM]	-7%[11.4 µM]
COc1ccccc1NC=C1C(=O)OC(C)(C)OC1=O	0%	-5%	/	/	-22%	16µM*
Cc1ccccc1C(=O)Nc1ccc2c(c1)OCO2	4%	-1%	?	>77	8%	16µM*
CCc1nc(SCC(=O)N2CCCC2)c2ccccc2n1	?	?	>57	>77	-12%	-2%
COc1ccc(OC)c(Nc2nc(N)nc(-c3cc4ccccc4o3)n2)c1	0%	-21%	>57	?	-8%	-3%
O=c1c(CCc2ccccc2)nc2cnc(N3CCOCC3)nc2n1CCc1ccccc1	17%	-1%	/	/	-5%	1%[11.4 µM]
O=C1c2ccccc2C(=O)N1CCc1nc(-c2ccccn2)no1	0%	-1%	>57	>77	-25%	-1%
COC(=O)CSc1nc2cc(C)ccc2cc1C#N	10%	5%	i	>77	6%	?
SMILES	HEK293 cAMP cs	TSHR ag	Bst PK mod	GBA activity	ERK AVP inh	Luciferase inh
Cc1ccccc1-c1ccc2ncnc(NCc3cccnc3)c2c1	?	?	/	/	?	1%[2.29 µM]
CC(C)(C)n1ncc2c(=O)n(CC(=O)NCCc3ccccc3)cnc21	10%	2%	>57	>77	-6%	-2%
CCOC(=O)CCSc1nc2c(c(C(F)(F)F)c1C#N)CCC2	?	?	>57	15*	51%	0%
O=C(Oc1ccccc1)N1CCC[C@@]2(CCN(c3ccccn3)C2)C1	?	?	/	/	18%	0%[11.4 µM]
Cc1ccc(C2C3=C(CC(C)(C)CC3=O)NC3=C2C(=O)CC(C)(C)C3)o1	3%	13µM*	>57	i	-13%	3%
Nc1ncnc2nc[nH]c12.Nc1ncnc2nc[nH]c12.[Cl][Pt]([Cl])([Cl])[Cl]	0%[11.4 µM]	-4%[11.4 µM]	/	/	/	-4%[11.4 µM]
COC(=O)[C@H]1C[C@@H]1[C@H](NS(=O)(=O)c1ccc(-c2ccccc2)cc1)c1ccccc1	?	?	/	/	11%	/
Cc1ccc(Nc2nc(N)nc(CN3CCN(c4ccccc4F)CC3)n2)cc1	7%	-5%	>57	1.4*	0%	2%
O=C(/C=C\Nc1ccc2c(c1)OCO2)c1ccccn1	24%	17%	/	/	5%	0.63µM*
Cc1noc(C)c1CSc1nc2ccccc2n1C	3%	1%	>57	>77	-18%	0%
O=C(CCCCCNc1nc(=S)[nH]c2ccccc12)N1CCN(c2ccccn2)CC1	-4%	2%	/	5.7*	13µM*	-3%
Cc1c(/N=C/c2ccco2)n(Cc2ccccc2)c2ccccc12	?	?	/	/	13µM*	0%
COc1ccc(C(=O)N2CCN(c3ccc(C)c(C)c3)CC2)cc1OC	3%	45%	/	/	/	0%
Cc1ccc2c(c1)N(CC(=O)N1CCN(c3nc4ccccc4s3)CC1)C(=O)C(C)O2 (stereo not given)	6.3µM*	?	>57	>77	?	-3%
COC(=O)N1C2(C=CC1(C)C(=O)NCc1ccc(N(C)C)cc1)CCCCC2 (stereo not given)	9%	4%	/	/	-7%	/
COc1ccc(N2CCN(Cc3nc4c(c(=O)n(C)c(=O)n4C)n3CCc3ccccc3)CC2)cc1	?	?	/	/	/	-1%
CCCCN1c2ccccc2N(CCCO)c2cc(C)nnc21	8%	0%	/	>77	?	16µM*
Cn1cnc([N+](=O)[O-])c1Sc1nc(N)nc2c1ncn2[C@H]1C[C@H](O)[C@@H](CO)O1	6%[11.4 µM]	0%[11.4 µM]	/	/	16%[11.5 µM]	1%[11.4 µM]
NC(=O)N[C@H]1NC(=O)NC1=O	13µM*	?	/	/	-3%[25.7 µM]	-2%[25.5 µM]
Cc1nc2ccccc2c2oc(C(=O)NCC3COc4ccccc4O3)cc12 (stereo not given)	25µM*	?	/	/	10µM*	1%
